In all, about 320,000 compounds went through this assay and about 22,000 (6.9%) were called active. Entries that show only a call come without a potency. Inconclusive results (about 27%) are left out. The sample holds actives, similar compounds and a random draw of the others, so the mix is not that of the screen. Calls come from the whole dose curve; as a rule, active = well fitted inhibition curve with a large enough effect; inconclusive = small, poorly fitted or top-dose-only effect, or another doubt; inactive = no such curve, though single readings can be large or run the other way.
Potency is the fitted concentration of half-maximal effect.

A short description of the experiment: Primary qHTS for delayed death inhibitors of the malarial parasite plastid, 96 hour incubation. As to conditions: P. falciparum luciferase reporter growth; series mostly up to 28.7 µM. An excerpt: The goal of this screen is to discover new antimalarial compounds that act by inhibiting the development of the apicoplast in the malarial parasite Plasmodium falciparum. The biochemical processes that make this organelle essential for erythrocytic stage parasites are not well understood. However, antibiotics such as azithromycin and tetracycline, which target the apicoplast translational machinery, have a potent antimalarial effect.
We have developed a cell-based assay that measures parasite growth based on the expression of an integrated copy of a firefly luciferase reporter. To detect small molecules that cause this "delayed death" phenotype, erythrocytes infected with the luciferase-expressing parasites were incubated with compounds for either one or two generations, corresponding to 48 and 96 hours, respectively. Compounds that inhibit parasite growth in the second generation, but not the first, should be enriched in antimalarials that target the apicoplast. Growth inhibition is detected by a decrease in luciferase activity.
Assay Provider: David Fidock and Eric Ekland, Columbia University
Keywords: NIH Roadmap, MLPCN, MLI, MLSMR, qHTS, NCGC, qHTS, malaria, luciferase, viability
Four microliters of infected erythrocytes (2% hematocrit, 0.05% parasitemia final concentration) in culture medium were dispensed and the plates incubated for 96 hours at 37 C in 5% CO2. Two microliters of luciferase detection reagent was added and luminescence was detected by a ViewLux (PerkinElmer) reader.
Background: In qHTS, concentration-response curves come from the screen itself.
As for `CCn1c(CC(=O)Nc2ccccc2)nnc1SCC(=O)N1CCOCC1`, the Potency entry is “inactive”.

As to `Cc1cc([N+](=O)[O-])ccc1NCc1cccc([N+](=O)[O-])c1`, the Potency was 10.4 µM (active).

`O=C(Oc1ccc(Br)cc1)c1cccnc1`: the Potency entry is “inactive”.

Turning to `CCc1ccc(C2C(C#N)=C(N)Oc3n[nH]c(CC(=O)OC)c32)cc1` (stereo unspecified), the Potency result is “inactive”.

As to `NC(=O)C1CCN(C(=O)c2cn(-c3ccccc3)nc2-c2cccnc2)CC1`, the Potency result was “inactive”.

Turning to `COc1ccc(/C=C/C(=O)Nc2ccc3c(c2)OCCO3)cc1OC`, the Potency result was “inactive”.

For `Cc1ccc(C(=O)Nc2nc(N)n(-c3ccccc3)n2)cc1`, the Potency entry is “inactive”.

Take `CCN1C(=O)/C(=C\N2CCN(c3cccc(Cl)c3)CC2)SC1=S`: the Potency result is “inactive”.

Take `Cc1ccc(C2Nc3cccc4cccc(c34)N2)cc1`: the Potency entry was “inactive”.

`CCn1c(SCC(=O)NC2=NCCS2)nnc1C(C)NC(=O)c1ccccc1F` (stereo unspecified): the Potency result is “inactive”.

With `CC(=O)Oc1ccc(N(C(C)=O)S(=O)(=O)c2ccc3ccccc3c2)cc1Br`, the Potency entry was “inactive”.

With `COc1ccc(C(C)NC(=S)NC2CCCCC2)cc1OC` (stereo unspecified), the Potency was 10.4 µM (active).

Take `CCOC(=O)c1c(-c2ccc(C)cc2C)csc1NC(=O)CSc1nnnn1C`: the Potency entry was “inactive”.

For the compound `Cc1cccc(Nc2nc3c(S(=O)(=O)c4ccccc4)nnn3c3ccccc23)c1C`, the Potency was 0.465 µM (active).

Regarding `Cc1cccc(OCC(O)CN2CCN(S(=O)(=O)c3ccc(C)cc3C)CC2)c1` (stereo unspecified), the Potency was 6.57 µM (active).

In the case of `CCOc1ncccc1C(=O)OCC(=O)c1c[nH]c2ccccc12`, the Potency result is “inactive”.

Take `O=C(NC1C2CC3CC(C2)CC1C3)c1ccc(N2CCNCC2)c([N+](=O)[O-])c1` (stereo unspecified): the Potency result was “inactive”.

Consider `CCOc1ccc(N(C)S(=O)(=O)c2cnc[nH]2)cc1`, for which the Potency result is “inactive”.

For the compound `Cc1ccc2nc(-c3ccccc3)cc(C(=O)O)c2c1`, the Potency entry was “inactive”.

For the compound `CC1CCCCN1CCCNc1ccc(C(CC(N)=O)NC(=O)c2ccccc2)cc1[N+](=O)[O-]` (stereo unspecified), the Potency result was “inactive”.

Regarding `O=C(O)c1ccccc1C(=O)Nc1nc(-c2ccccc2)cs1`, the Potency result was “inactive”.

As to `Cn1c(=O)c2c(nc(SCCNS(=O)(=O)c3ccccc3)n2C)n(C)c1=O`, the Potency was 14.7 µM (active).

Turning to `Cc1ccc(CNC(=O)CC(NC(=O)c2ccccc2)c2ccccc2)cc1` (stereo unspecified), the Potency entry is “inactive”.

Consider `CC1(c2ccc(Cl)cc2Cl)NC(=O)N(CC(=O)Nc2cccnc2Cl)C1=O` (stereo unspecified), for which the Potency result is “inactive”.

For the compound `C=CCn1c(=O)c(C(=O)Nc2ncccc2O)c(O)c2ccccc21`, the Potency result is “inactive”.

For `CCc1c(C)c2ccc(OC3CCCCC3=O)cc2oc1=O` (stereo unspecified), the Potency entry is “inactive”.

With `Cc1c(NC(=S)Nc2ccccc2)c(=O)n(-c2ccccc2)n1C`, the Potency result is “inactive”.

In the case of `CC1(C)Cc2cccc(OCC(=O)Nc3nccs3)c2O1`, the Potency entry is “inactive”.

On to `COc1ccc(N2CCN(S(=O)(=O)c3ccc4c(c3)NC(=O)C(C)C(=O)N4)CC2)cc1` (stereo unspecified), for which the Potency result is “inactive”.

On to `CC1CCCN(C(=O)CN2C(=O)c3ccccc3S2(=O)=O)C1` (stereo unspecified), for which the Potency result is “inactive”.

In the case of `Cc1cc(Nc2ccc(C(=O)N3CCCCC3)cc2)c2cccc(C)c2n1`, the Potency entry is “inactive”.

Regarding `COc1ccc(C2Nc3ccccc3C(=O)N2c2ccc(F)cc2)cc1Cn1nnc2ccccc21` (stereo unspecified), the Potency was 9.28 µM (active).

Take `Cc1cc(=O)oc2cc(OC(C)C(=O)NCCc3ccc(S(N)(=O)=O)cc3)ccc12` (stereo unspecified): the Potency result is “inactive”.

On to `COc1ccc(C(=O)Nc2c(Cl)cc(Cl)cc2C(=O)N2CCC(C)CC2)cc1`, for which the Potency is 13.1 µM (active).

As for `O=C(CCCC(=O)N1CCN(c2cccc(Cl)c2)CC1)c1ccccc1`, the Potency result was “inactive”.

For `O=C1CCCCN1CCCC(=O)N1CCCC(Nc2ccc(F)cc2)C1` (stereo unspecified), the Potency result is “inactive”.

Take `COc1ccc(-c2nn3c(-c4ccccc4)nnc3s2)cc1OC`: the Potency result is “inactive”.

Take `Cc1ccc(Cn2ccc(NC(=O)c3cc(C(C)C)on3)n2)cc1`: the Potency entry is “inactive”.

`COc1ccc(S(=O)(=O)NCC(c2ccc(C)cc2)N2CCN(C)CC2)cc1OC` (stereo unspecified): the Potency entry is “inactive”.

On to `COC(=O)N/N=C/c1c[n+]([O-])c2ccccc2[n+]1[O-]`, for which the Potency result was “inactive”.

In the case of `O=C(NCCCc1ccccc1)C1CCC(=O)N(CCc2ccc(Cl)cc2)C1` (stereo unspecified), the Potency result was “inactive”.

For the compound `CCN(CC(=O)NCc1cccs1)C(=O)c1cccc(S(=O)(=O)Nc2ccccc2OC)c1`, the Potency result was “inactive”.

For the compound `CCOc1cc(C(=O)O)ccc1OCCOc1ccccc1`, the Potency entry is “inactive”.

Take `Cc1ccc2c(CN3CCN(S(=O)(=O)c4ccccc4C(F)(F)F)CC3)cc(=O)oc2c1`: the Potency is 9.28 µM (active).

For `Cc1c(S(=O)(=O)NCc2ccccc2)c(=O)n(C)c(=O)n1C`, the Potency result is “inactive”.

Consider `Cc1cccc(Cn2c(SCCO)nc3c2c(=O)n(C)c(=O)n3C)c1`, for which the Potency result was “inactive”.

On to `COCCNC(=O)c1ccc(N2CCC3(CC2)OCCO3)c([N+](=O)[O-])c1`, for which the Potency is 14.7 µM (active).

`CCN(CC)C(=O)c1nc[nH]c1C(=O)N(C)Cc1ccccc1`: the Potency entry is “inactive”.

For the compound `N/C(=N\S(=O)(=O)c1ccc(Cl)cc1)N1CCOCC1`, the Potency entry is “inactive”.

With `Cc1ccn2c(=O)nc(SCC(=O)NCc3ccc(F)cc3)nc2c1`, the Potency entry was “inactive”.

As to `O=S(=O)(c1ccc(Br)cc1)n1ccc2ccccc21`, the Potency was 2.62 µM (active).
